Data on 40 compounds can be found in PubChem BioAssay AID1259240 (Keith Lab, Institute of Cancer Science, University of …, 2017).

Unmarked numbers belong to inactive results. The source made the active and inactive calls. Rule as the data show it: active = fold change mostly below about -2 (no sharp cut-off); inactive = mostly above about -1.8.

This assay in a line: TERT promoter activity modulators, primary screen, cell-based, luciferase reporter, human (AID 1259240). Conditions: A2780 TERT promoter luciferase reporter, 16 h; at 20 µM, fold versus average of vehicle-only wells. For orientation: In a reporter assay the amount or activity of a reporter protein is the signal.
For the compound `CCNc1nc(NCC)nc(OCCNS(=O)(=O)c2ccccc2)n1`, the fold change is -1.79. Consider `Cc1cc(C)cc(N(CC(=O)NCc2cccs2)S(=O)(=O)c2c(C)[nH]c(=O)[nH]c2=O)c1`, for which the fold change was -2.11 (active). The same measure, in the same setting: then `O=C(CCN1C(=O)c2ccccc2S1(=O)=O)Nc1cccc(Br)c1`, with 1.01; and `CCOC(=O)C1=C(CS(=O)(=O)c2ccc(F)c(C)c2)NC(=O)NC1c1ccccc1` (stereo not given), with 1.21. In the case of `CC1(C)CC(=O)c2sc(NC(=O)Cc3ccc(Br)cc3)nc2C1`, the fold change is -3.4 (active). For the compound `CN1CCN(CCCNC(=O)Cn2ncc3c4ccccc4n(C)c3c2=O)CC1`, the fold change is -1.07.

For the compound `CC1CCOC2(O1)C(=O)N(CN1CCN(c3cccc(Cl)c3)CC1)c1ccccc12` (stereo not given), the fold change is -1.15. With `Cc1cc(C(=O)N2CCC(C)CC2)on1`, the fold change was 1.62. Still for that read-out and setting: the result for `O=C1N=C(N2CCOCC2)S/C1=C1\C(=O)N(Cc2ccccc2)c2ccccc21` reads -2.02 (active); that for `COc1ccccc1/C=c1\sc2nc(-c3cc(OC)c(OC)c(OC)c3)nn2c1=O`, -1.32; that for `COc1ccc(-c2cc(N3C(=O)Nc4ccccc4N3O)n[nH]2)cc1OC`, 1.2.

With `CCN(CC)C(=O)C1=C(C)Nc2nc3ccccc3n2C1c1ccncc1` (stereo not given), the fold change is -1.02.

Turning to `COC(=O)c1cc(NS(=O)(=O)c2cccc3cccnc23)cc(C(=O)OC)c1`, the fold change is -1.91. Still for that read-out and setting: then `C=CCn1c(SCC(=O)N2CCCCC2)nc2sc3c(c2c1=O)CCC3`, with -1.53.

With `CC(C)C(C(=O)O)N1C(=O)/C(=C/c2cccs2)SC1=S` (stereo not given), the fold change is -3.32 (active).

Consider `COCC(=O)N1N=C(c2ccc(NS(C)(=O)=O)cc2)CC1c1ccccc1` (stereo not given), for which the fold change was 1.13. For the compound `Fc1ccc(CNc2nnc(Cc3ccncc3)c3ccccc23)cc1`, the fold change is -1.53.

For `O=C(CCC(=O)NC1CCCC1)NNc1nc2ccccc2c2nc(-c3ccccc3)nn12`, the fold change is -1.47. Turning to `CCCCNc1c(N2CCN(C(=O)OCC)CC2)c(=O)c1=O`, the fold change was 1.31. Consider `O=c1/c(=C/c2cn(-c3ccccc3)nc2-c2ccccc2)sc2nc(-c3ccco3)nn12`, for which the fold change was 1.18. Still for that read-out and setting: then `CCOc1ccc(OCC)c(NC(=O)C2CCCN(S(=O)(=O)c3cnc[nH]3)C2)c1` (stereo not given), with 1.05; and `O=C(CCCc1nnc2n3nc(-c4ccccc4)nc3c3ccccc3n12)NCC1CCCO1` (stereo not given), with 1.2; and `Clc1ccc2c(c1)C1CC(c3ccccc3)=NN1C(c1ccncc1)O2` (stereo not given), with -1.13. For `CCN(CC)c1ccc2cc(C(=O)O)c(=O)oc2c1`, the fold change is 1.12. As to `Clc1ccc(CNc2ncnc3nc[nH]c23)cc1`, the fold change is 2.09 (active). Turning to `CCOC(=O)c1c(NC(=O)Nc2ccc(F)cc2)sc2c1CCN(C(=O)OCC)C2`, the fold change is -1.41. In the case of `CC(C)(C)OC(=O)CN1C(=O)c2ccccc2S1(=O)=O`, the fold change was 1.98. Regarding `O=C(NC1CCCCC1)c1cccc(NC2=NC3CS(=O)(=O)CC3S2)c1` (stereo not given), the fold change is -1.15. The same measure, in the same setting: then `CCOC(=O)C1CCN(c2c(NCCCN3CCCCCC3)c(=O)c2=O)CC1`, with -1.3; and `COC(=O)c1ccc(C(=O)OC)c(NC2=NS(=O)(=O)c3ccccc32)c1`, with 1.16; and `CC(C)OCCCNc1nc(-c2ccccc2)nc2ccccc12`, with -1.24. For the compound `Cc1ccc2c(C)nc(NC3=NCN(C4CCCC4)CN3)nc2c1`, the fold change was -2.

As to `CCOc1ccc(-n2c(O)c(C3=c4cc(Br)ccc4=NC3=O)[nH]c2=S)cc1`, the call was inactive. `O=S(=O)(NCc1ccc2c(c1)OCO2)c1cccc2cccnc12`: the fold change was -1.35. As for `c1ccc(Nc2c(-c3ccc(N4CCOCC4)cc3)nc3cnccn23)cc1`, the fold change was 1.08. `COc1ccc(C2C=C(c3cccnc3)Nc3nc4ccccc4n32)cc1` (stereo not given): the outcome was inactive. For `Cc1nc(SCC(=O)Nc2cc(C)on2)c2c(=O)n(C)c(=O)n(C)c2n1`, the fold change is -1.1.

In the case of `O=C1Nc2ccccc2N(O)N1c1cc(-c2cccc(Cl)c2)no1`, the fold change is 1.45. On to `CC(C)C(NS(=O)(=O)c1ccc2c(c1)oc(=O)n2C)C(=O)NCc1cccs1` (stereo not given), for which the fold change is -1.35. For the compound `NC(=O)C1CCN(c2nc3ccccn3c(=O)c2/C=C2/SC(=S)N(CC(=O)O)C2=O)CC1`, the fold change is -1.43.
